Assay results: the supplement of paper PMC6555819

How the values were obtained:
Test in all cases: PBM binding z-score (relative to random genomic background probes); higher = stronger binding; sequences stand for … in GC…GCGATTGACAGCGTAGAATGAAGG
[1] = test system: RARb homodimer (NR concentration 270 nM)
Outline: (§1)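 Regression normalization was applied to scanned fluorescence from custom Agilent 4×180K protein-binding microarrays. Before scanning, arrays were incubated 1 h with ligand-free nuclear receptor dimers, and binding was detected with antibodies against each partner (one per run). Binding z-scores use the random background probes as reference.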

[2] = test system: RARg:RXRa (NR concentration 270 nM, RXRa partner concentration 90 nM)
Outline: as §1

[3] = test system: RARg homodimer (NR concentration 270 nM)
Outline: as §1

[4] = test system: RXRa DBDmut IVT, anti-RXR (DBD mutation: RXRa K156A/R161A, NR concentration 90 nM)
Outline: as §1

[5] = test system: RXRa homodimer (NR concentration 180 nM)
Outline: as §1

[6] = test system: THRa:RXRa (NR concentration 90 nM, RXRa partner concentration 90 nM)
Outline: as §1

[7] = test system: THRa homodimer (NR concentration 90 nM)
Outline: as §1

[8] = test system: VDR homodimer (NR concentration 270 nM)
Outline: as §1

| Sequence | PBM binding z-score [1] | PBM binding z-score [2] | PBM binding z-score [3] | PBM binding z-score [4] | PBM binding z-score [5] | PBM binding z-score [6] | PBM binding z-score [7] | PBM binding z-score [8] |
| --- | --- | --- | --- | --- | --- | --- | --- | --- |
| TAGCCTAGGTCATGGGCCAGTCTACCACGCGAAC | 2.8 | 4.32 | 4.43 | -0.0274 | 3.69 | 2.93 | 1.09 | 0.0195 |
| CAAACTTGGTCAAGAGGTCAAAGTCCGCTTCCCG | 4.85 | 5.94 | 4.95 | 2.03 | 6.1 | 3.78 | 1.66 | 3.57 |
| CCTACTGGGGCAAAAAGGTCATTGATGCCGATAA | 4.23 | 4.99 | 4.5 | 0.866 | 4.63 | 2.9 | 0.176 | 3.13 |
| TCGAGTAGGTTGGGGGCATTCAGAATGGCGTCGA | 1.42 | 1.32 | 0.732 | 1.74 | 1.57 | 2.11 | 1.52 | 3.27 |
| AGTCAAAGTTCAGGACGTGGTAACGTAAAGCACG | 3.13 | 4.04 | 4.85 | 2.76 | 2.67 | 2.37 | 0.614 | 1.49 |
| ATCTCTAGGTAAGACTCAGTACAGTGAAGAACGC | 0.3 | 0.259 | 0.586 | 0.238 | 0.176 | 0.369 | 0.766 | 0.66 |
| CCGACTGGGGCAAAGGTTATCATACTCAGTACGA | 1.89 | 3 | 1.45 | 0.137 | 3.11 | 1.66 | -0.0355 | 0.133 |
